Compounds without any hit were thinned out: in the full panel of roughly 83,000, 20% have a hit.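 Testing used 96-well plates and a 48-hour single-concentration exposure. Example: -40 means 40% of the starting cells died.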 Unmarked numbers belong to inactive results. Calls of active or inactive are those of the source. The calls were made as follows: active = growth percent below 10; inactive = the rest.
system: SF-295 CNS; assay: NCI-60 one-dose screen, 48 h (100 = growth as untreated, 0 = no growth, -100 = all killed); conditions: 10 µM unless noted

| Compound | growth |
| --- | --- |
| COc1ccc(/C(=C\c2cc(OC)c(OC)c(OC)c2)C(=O)N2CCNCC2)cc1 | 104% |
| F | 2.46% [6.87 mM] (active) |
| CC[C@H](Nc1nc(N)nc(C2CC2)c1C#N)c1nc2cccc(NCc3ccc(C(=O)NO)cc3)c2c(=O)n1-c1ccccc1 | -26.9% (active) |
| O=c1[nH]c2cc(Cl)c(Cl)cc2o1 | 55.9% |
| CC[C@H](Nc1nc(C)nc(N)c1C#N)c1nc2cccc(NCc3ccc(C(=O)NO)cc3)c2c(=O)n1-c1ccccc1 | 21.5% |
| Clc1ccc2c(c1)-n1cccc1C(c1ccc3ccccc3c1)=NC2 | 80.6% |
| COc1ccc(-c2cn(-c3cccc(C(=O)/C=C/c4ccc(O)c(OC)c4)c3)c(=O)[nH]2)cc1 | 15.2% |
| CCCCCCCCCCCCCCCc1cc(O)ccc1[N+](=O)[O-] | 94.3% |
| COC1=CC(c2ccc[nH]2)=N/C1=C\c1[nH]c(C)c(C(=O)CCCCCCCCC(=O)O[C@H]2CC[C@H]3C4CCc5cc(O)ccc5C4CC[C@]23C)c1C (stereo partly specified) | 28.8% |
| CCCCN(CCCC)CCCN=c1nc2c(c(N)n1-c1ccccc1)c(=S)n(-c1ccccc1)c(=S)n2-c1ccccc1 | -100% (active) |
| [Ag].[Ag].[NH-]S(=O)(=O)c1ccc(N=Nc2cc(N=Nc3ccc(S([NH-])(=O)=O)cc3)c3c(NC(=O)C(Cl)Cl)cccc3c2OC(=O)C(Cl)Cl)cc1.[c-]1nccs1.[c-]1nccs1 | 81.6% |
| COC(=O)C(C)NC1=C(Cl)C(=O)C(NC(C)C(=O)OC)=C(Cl)C1=O (stereo unspecified) | 99% |
| COc1cc2nccc(Oc3ccc(NC(=O)C4(C(=O)Nc5ccc(F)cc5)CC4)cc3)c2cc1OC(=O)c1ccc(N)cc1 | -74.6% (active) |

system: SF-539 CNS; assay: as above; conditions: 10 µM unless noted

| Compound | growth |
| --- | --- |
| COc1ccc(/C(=C\c2cc(OC)c(OC)c(OC)c2)C(=O)N2CCNCC2)cc1 | 102% |
| O=c1c2sc3ncc(Cl)cc3c2nnn1-c1cccc(Cl)c1 | 82.1% |
| F | -13% [6.87 mM] (active) |
| CC1=C(C(=O)Nc2ccc(F)cc2)C(c2ccc(C)cc2)C2=C(CC(C)(C)CC2=O)N1 (stereo unspecified) | 93.3% |
| CC[C@H](Nc1nc(N)nc(C2CC2)c1C#N)c1nc2cccc(NCc3ccc(C(=O)NO)cc3)c2c(=O)n1-c1ccccc1 | -0.037% (active) |
| CC(C)N1CCN(c2ccncc2S(=O)(=O)N2CCN(C)CC2)CC1 | 99.8% |
| c1ccc(C(CC2=NCCCN2)c2ccccc2)cc1 | 88% |
| Clc1ccc2c(c1)-c1ccccc1C1=NCCN12 | 33.8% |
| O=C(C=P(c1ccccc1)(c1ccccc1)c1ccccc1)CCl | -20% (active) |
| COc1cc(/C=C/C(=O)c2ccc(NC(=O)CSc3nnc(-c4ccc(Cl)cc4)n3-c3ccccc3)cc2)cc(OC)c1OC | 91.3% |
| OC(c1cc2cc(Cl)ccc2c2cc(C(F)(F)F)ccc12)C1CCCCN1 (stereo unspecified) | -80.5% (active) |
| Clc1cc(Br)ccc1-c1ccc(CNCC2CCNCC2)o1 | 29.6% |
| CN1CCN(Cc2ccc(NC(=O)c3cncc(C#Cc4ncc5cnccn45)c3)cc2C(F)(F)F)CC1 | 37.8% |
| CC1=C(C(=O)Nc2ccc(F)cc2)C(c2ccc(Cl)cc2)C2=C(CC(C)(C)CC2=O)N1 (stereo unspecified) | 94% |
| CCOC(=O)c1ccc(N(CCC(=O)O)C(C)=O)cc1 | 107% |
| O=c1[nH]c2cc(Cl)c(Cl)cc2o1 | 105% |
| CC(COC(=O)c1ccccc1)N1CC2CCC(C1)O2 (stereo unspecified) | 100% |
| CC[C@H](Nc1nc(C)nc(N)c1C#N)c1nc2cccc(NCc3ccc(C(=O)NO)cc3)c2c(=O)n1-c1ccccc1 | 14.6% |
| Cc1cc(NC(=O)C2c3ccccc3C(=O)N(CC(C)C)C2c2cccs2)no1 (stereo unspecified) | 18.2% |

| Compound | growth |
| --- | --- |
| Clc1ccc2c(c1)-n1cccc1C(c1ccc3ccccc3c1)=NC2 | 103% |
| CCC1CCc2nc3sc(C(=O)Nc4cccc(F)c4)c(N)c3cc2C1 (stereo unspecified) | 58.8% |
| CCn1c(CN2CCN(Cc3ccccc3)CC2)nc2cc(NC(=O)c3cccs3)ccc21 | -69.8% (active) |
| CCN(CC)CCCNc1cccc2c(C)cc(OC)nc12 | 88.8% |
| COc1ccc(-c2cn(-c3cccc(C(=O)/C=C/c4ccc(O)c(OC)c4)c3)c(=O)[nH]2)cc1 | 10.5% |
| COc1ccc(/C=c2\c(=O)n(-c3ccccc3)c3nn4c(n23)=NNC42CCCCC2)cc1 | 102% |
| CCNC(=S)N(Cc1ccccc1)Cc1ccccc1 | 104% |
| CCCCCCCCCCCCCCCc1cc(O)ccc1[N+](=O)[O-] | 103% |
| COC1=CC(c2ccc[nH]2)=N/C1=C\c1[nH]c(C)c(C(=O)CCCCCCCCC(=O)O[C@H]2CC[C@H]3C4CCc5cc(O)ccc5C4CC[C@]23C)c1C (stereo partly specified) | 32.5% |
| CCc1oc2ccccc2c1C(=O)c1cc(I)c(O)c(I)c1 | 44% |
| Cc1ccc(N=CNN=C(N)N)cc1 | 94.8% |
| CCCCN(CCCC)CCCN=c1nc2c(c(N)n1-c1ccccc1)c(=S)n(-c1ccccc1)c(=S)n2-c1ccccc1 | -97.7% (active) |
| [Ag].[Ag].[NH-]S(=O)(=O)c1ccc(N=Nc2cc(N=Nc3ccc(S([NH-])(=O)=O)cc3)c3c(NC(=O)C(Cl)Cl)cccc3c2OC(=O)C(Cl)Cl)cc1.[c-]1nccs1.[c-]1nccs1 | 95.7% |
| COc1cc(NCCCCC(C)N)c2nccc(C)c2c1 (stereo unspecified) | 83.9% |
| COC(=O)C(C)NC1=C(Cl)C(=O)C(NC(C)C(=O)OC)=C(Cl)C1=O (stereo unspecified) | 107% |
| COc1cc2nccc(Oc3ccc(NC(=O)C4(C(=O)Nc5ccc(F)cc5)CC4)cc3)c2cc1OC(=O)c1ccc(N)cc1 | -1.2% (active) |
| O=C(NO)c1ccc(NCc2csc3ccccc23)cc1 | 70.3% |
| COc1ccc2[nH]c(O)c(/C=c3/ccc4c(c3)N=C(c3ccc(F)cc3)N=4)c2c1 | 80.3% |
| CCN(CC)CCCC(C)N/C(c1cccc(OC)c1)=c1\c(=O)[nH]n(-c2c3ccccc3nc3ccccc23)c(=O)\c1=C(/NC(C)CCCN(CC)CC)c1cccc(OC)c1 (stereo unspecified) | -91.5% (active) |

— PubChem BioAssay (NCI)
